Among the data in ChEMBL document CHEMBL3988442, “University of Dundee, Small-Polar-MMV Screening Library” (2021) are Percent Effect values, retold here.

Entries with a potency or affinity are not part of this list.

This experiment has as its target T1, Ubiquitin-activating enzyme e1, putative (Leishmania donovani (strain BPK282A1)) (UniProt E9BSI1).
T1 sequence (whole entry): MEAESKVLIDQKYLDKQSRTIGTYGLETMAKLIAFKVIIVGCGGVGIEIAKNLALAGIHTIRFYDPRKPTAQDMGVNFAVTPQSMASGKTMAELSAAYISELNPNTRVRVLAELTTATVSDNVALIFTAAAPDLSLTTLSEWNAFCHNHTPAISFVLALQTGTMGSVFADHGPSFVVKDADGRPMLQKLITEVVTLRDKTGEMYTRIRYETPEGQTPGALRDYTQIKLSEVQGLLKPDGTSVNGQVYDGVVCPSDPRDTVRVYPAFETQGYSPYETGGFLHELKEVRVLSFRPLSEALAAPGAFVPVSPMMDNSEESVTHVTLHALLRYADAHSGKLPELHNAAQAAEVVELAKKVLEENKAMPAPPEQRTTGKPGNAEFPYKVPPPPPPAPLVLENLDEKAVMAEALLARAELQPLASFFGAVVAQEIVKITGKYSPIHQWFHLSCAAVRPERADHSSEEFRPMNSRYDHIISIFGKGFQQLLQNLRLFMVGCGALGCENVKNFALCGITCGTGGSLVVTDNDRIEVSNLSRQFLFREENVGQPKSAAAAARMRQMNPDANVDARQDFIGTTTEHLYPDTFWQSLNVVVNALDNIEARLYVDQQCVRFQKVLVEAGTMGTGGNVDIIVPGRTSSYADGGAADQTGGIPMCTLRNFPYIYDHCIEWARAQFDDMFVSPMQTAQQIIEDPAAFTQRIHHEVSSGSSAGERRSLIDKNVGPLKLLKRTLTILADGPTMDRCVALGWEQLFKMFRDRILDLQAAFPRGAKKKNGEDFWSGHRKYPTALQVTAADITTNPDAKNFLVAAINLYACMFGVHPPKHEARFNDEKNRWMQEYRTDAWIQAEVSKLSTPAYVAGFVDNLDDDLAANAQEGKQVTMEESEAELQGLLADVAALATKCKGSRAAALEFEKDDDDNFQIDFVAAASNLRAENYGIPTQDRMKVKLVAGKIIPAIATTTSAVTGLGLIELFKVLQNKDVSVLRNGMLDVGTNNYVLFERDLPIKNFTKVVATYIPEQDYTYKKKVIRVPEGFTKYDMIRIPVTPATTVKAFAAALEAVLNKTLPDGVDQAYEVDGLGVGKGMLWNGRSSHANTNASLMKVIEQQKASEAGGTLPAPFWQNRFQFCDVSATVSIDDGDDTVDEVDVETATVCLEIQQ
In words: Leishmania donovani Ubiquitin Activating Enzyme (LdE1). Further details: scale not given: direction of the effect not stated beside the values. The note with it: 30 µM. It counts as functional.
In the case of `Cc1nonc1CC(=O)N1C[C@@H]2CC[C@H](C1)N(Cc1ccccc1)C2=O`, the Percent Effect is -2.7%.

Consider `CCOCC(O)CN1CCN(C(=O)CC(C)C)CC1` (stereo not given), for which the Percent Effect stood at 16.2%.

Turning to `Cc1cnc(C(=O)N2CCCN(Cc3csc(C)n3)CC2)cn1`, the Percent Effect came out at 13.7%.

Take `CN1CCCC1CNC(=O)c1nnn(-c2ccc(F)cc2)c1C1CC1` (stereo not given): the Percent Effect is 0%.

As for `CN(Cc1cn2c(n1)CN(C(=O)CC1CC1)CC2)Cc1ccco1`, the Percent Effect was 2.67%.

For the molecule `Cc1cccc(Cn2ccc(NS(C)(=O)=O)n2)c1`, the Percent Effect worked out at 7.79%.

`COc1cccc(COCC(=O)N2CCCC(N3CCCC3)CC2)c1` (stereo not given): the Percent Effect is -10.5%.

For the molecule `OCCOCCN1CCCC1c1nc2cc(F)ccc2[nH]1` (stereo not given), the Percent Effect was determined as 21.9%.

Turning to `Cc1cnn(CC(C)NCc2nc(-c3cccnc3)no2)c1` (stereo not given), the Percent Effect is -1.39%.

On to `Cc1cc(C(=O)NCc2ccnc(N(C)C)c2)c(C)o1`, for which the Percent Effect was found to be 23.4%.

Consider `O=C(NCCn1ccnc1)c1cccc(F)c1`, for which the Percent Effect stood at 18.4%.

As to `COc1ccccc1S(=O)(=O)Nc1ccc2c(C(=O)O)c[nH]c2c1`, the Percent Effect was -10.4%.

Consider `O=C(Cc1cccc(Cl)c1)N[C@@H]1CCNC[C@H]1O`, for which the Percent Effect turned out to be 18.9%.

`CC(=O)N(C)c1nc(CN2CCOC(Cn3cccn3)C2)cs1` (stereo not given): the Percent Effect amounted to 8.11%.

Turning to `N#CC1(C(=O)N2CCN(Cc3ccon3)CC2)CCC1`, the Percent Effect stood at 5.06%.

On to `COc1ccc(CN2CCCC(Nc3cccc(F)c3)C2)cc1O` (stereo not given), for which the Percent Effect is 0%.

Take `Cc1cccc(-n2cc(C(=O)N3CCn4c(C)nnc4C3)nn2)c1`: the Percent Effect is -2.74%.

Take `COc1ccnc(N2CCN(C(=O)c3csc(C4CC4)n3)CC2)n1`: the Percent Effect is 2.7%.

`CCNC(=O)[C@@H]1C[C@H](NC(=O)c2cncnc2C)CN1CCCSC`: the Percent Effect stood at 5.48%.

With `CCc1nc(CN2CCN(c3ncnc4cc(F)ccc34)CC2)no1`, the Percent Effect came out at 0%.

For `O=C(c1cccc(Cn2ccnc2)c1)N1CCCC(n2ccnc2)C1` (stereo not given), the Percent Effect was 16.2%.

Take `O=C(COc1ccc(C(F)(F)F)cc1)NS(=O)(=O)c1cccnc1`: the Percent Effect is 0%.

As for `NS(=O)(=O)N1CCc2ccc(NC(=O)Cc3ccc(F)cc3)cc21`, the Percent Effect came to 2.74%.

In the case of `Cc1ccc(CC2CCCN2CC(=O)NCc2cccnc2)cc1` (stereo not given), the Percent Effect worked out at 2.63%.

`CN(C)CC1CSCCCN1C(=O)Nc1ccc(C(C)(C)C)cc1` (stereo not given): the Percent Effect amounted to 5.2%.

Regarding `CC(CNC(=O)c1ccc(Cl)cc1I)N1CCCC1` (stereo not given), the Percent Effect is -2.7%.

Take `Cc1ncsc1C(=O)N(C)Cc1cccc(Cl)c1`: the Percent Effect was 18.4%.

Regarding `COc1ccc(C2C3=C(COC3=O)Nc3[nH]nc(C)c32)cc1OC` (stereo not given), the Percent Effect was determined as 6.67%.

For `COCCN1CCc2cc(C(=O)N(C)C)c(NC(C)C)nc2CC1`, the Percent Effect turned out to be 8.11%.

For `CCCC(=O)N1CCC(O)(Cn2c(CC)nc3ccccc3c2=O)CC1`, the Percent Effect came out at 17.6%.

Take `CCc1nnsc1C(=O)NC1CCN(c2ccccn2)CC1`: the Percent Effect was determined as 18.9%.

With `Cc1ccc(CN2CC(C(=O)Nc3ccccc3)C3(CCOCC3)C2)s1` (stereo not given), the Percent Effect turned out to be 8%.

With `COc1cccc(CC2CN(C3CCN(C(C)=O)CC3)CCO2)c1` (stereo not given), the Percent Effect was -7.79%.

In the case of `CCOCCCC(=O)NCCC(=O)N1CCN(c2ccccn2)CC1`, the Percent Effect was found to be 7.89%.

In the case of `Cc1nc(CN2CCc3cncnc3C2)oc1C`, the Percent Effect came to 2.74%.

On to `Cc1csc(N2CCN(C(=O)Cc3ccsc3)CC2)n1`, for which the Percent Effect worked out at 21.6%.

On to `COc1ncccc1C(=O)N1CCN(C(=O)Cc2ccccn2)CC1`, for which the Percent Effect came to 21.5%.

With `Cc1cc(-c2nnc(SCC(=O)O)n2C(C)c2ccccc2)nn1C` (stereo not given), the Percent Effect was found to be 12.5%.

Consider `Cc1ccccc1CSCCn1nc2ccccn2c1=O`, for which the Percent Effect is 15.6%.

As for `Fc1cccc(-n2ccc(CN3CCCCC3Cn3cncn3)n2)c1` (stereo not given), the Percent Effect was -7.59%.
